Compound activity (PubChem BioAssay)
ClpP mod: qHTS Assay for Activators of ClpP. actives 1.9% (n = 340,000). purified B. subtilis ClpP, FRET peptide cleavage, 20 min. Potency, µM (top dose mostly 57.5 µM), inactives show at the top dose activity change, negative = active. AID 651965, 2013. ATP-dependent Clp protease proteolytic subunit (Bacillus subtilis (strain 168)), P80244; active = well fitted falling curve with a large enough effect; inconclusive = small, poorly fitted or top-dose-only effect; inactive = no such curve, though single readings can be large or run the other way; also: the source files actives as falling curves though it sought activators and does not explain the sign; nearly all actives have a fitted effect of over 65% in size
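ClpP 10 microg/mL final, pH 8 Tris/KCl buffer with BSA, glycerol, Tween-20; compound pinned in; FRET-FV substrate; RT 20 min; Ex320/Em430; ΔFRET vs ADEP 5.8 microM, DMSO, no enzyme.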
DT40 TDP1 no CPT: qHTS for Inhibitors of human tyrosyl-DNA phosphodiesterase 1 (TDP1): qHTS in cells in absence of CPT; DT40 Tdp1-/- hTDP1 cells, no CPT, ATP luminescence, 48 h; actives 15% (n = 420,000); AID 686978, 2013; Potency, µM (series often up to 46.2 µM), for inactives: at the top dose activity change, negative = growth inhibition, usual class: inhibitors; also: % is scaled to controls: 0 for no effect and ±100 for the full control effect; nearly all actives have a fitted effect of over 55% in size
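Seeded 400 DT40-hTDP1 cells/well (vehicle DMSO, no 20 nM CPT); pinned compounds; ≥48 hr at 37 °C; CellTiter-Glo luminescence as viability measure.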
TDP1 block: TDP1 (human) enzyme inhibition | Q9NUW8 | recombinant TDP1, AlphaScreen DNA substrate cleavage | Potency, µM (top dose mostly 130 µM), inactives show top-dose activity change, negative = inhibition, most hits filed as inhibitors | actives 0.28% (n = 350,000); also: % is scaled to controls: 0 for no effect and ±100 for the full control effect; nearly all actives have a fitted effect of over 40% in size
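Recombinant human Tdp1 (E. coli-expressed, 1 nM final) preincubated with compounds 15 min at room temperature, then 5'-biotin/3'-phosphotyrosine-FITC DNA substrate (15 nM final) added for 5 min. AlphaScreen beads (10 ug/ml final) added 10 min; cleavage lowers signal.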
TDP1 cell CPT: DT40-hTDP1 cell growth loss with CPT. chicken DT40 Tdp1-/-;hTDP1 cells + 20 nM CPT, ATP luminescence, 48 h. Potency, µM (top dose mostly 46.2 µM), without a hit: at the highest dose activity change, negative = growth inhibition, most hits filed as inhibitors. actives 12% (n = 420,000); also: % is scaled to controls: 0 for no effect and ±100 for the full control effect; nearly all actives have a fitted effect of over 55% in size
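Chicken DT40 Tdp1-/- cells stably complemented with human TDP1 were seeded at 400 cells/well in medium containing 20 nM camptothecin, exposed to pin-transferred compounds, and grown at 37 °C for at least 48 hr. Viability was read as ATP luminescence.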
Starred values were filed as active, the others as inactive; ? = inconclusive; · = no result shown; ! = not confirmed by another sample; [ ] = dose if it differs, or a comment. Compounds with a hit are over-represented: about 17% of the library has one in this group of screens. Unless noted, calls follow the shape of the dose curve; as a rule, active = well fitted curve in the direction sought with a large enough effect; inconclusive = small, poorly fitted or top-dose-only effect, or another doubt; inactive = no such curve, though single readings can be large; an effect the other way counts as inactive or inconclusive. Potency is read from the fitted curve at half-maximal effect.

SMILES | ClpP mod | DT40 TDP1 no CPT | TDP1 block | TDP1 cell CPT
COc1ccc(NP(=O)(Oc2ccccc2OC)Oc2ccccc2OC)cc1 | · | 16µM* | 10% | ?
CCCN1CCCC2Cc3[nH]ncc3CC21 (configuration not stated) | · | · | 0.28µM*! | ·
CC(C)NC(=O)C(C)N1CCN(S(=O)(=O)c2ccc3ccccc3c2)CC1 (configuration not stated) | · | 15µM* | 6% | 18µM*
O=C(NP(=O)(N1CC1)N1CC1)c1cc(I)ccc1I | -2% | 2.3µM* | · | 1.5µM*
CCOC(=O)c1cccc(C2=C(CNC(=O)c3nccs3)[C@H]3CC[C@@H](C2)N3Cc2ccccc2)c1 | -2% | 23µM* | · | 15µM*
OCC1CCCN2CCCCC12 (configuration not stated) | · | -6% | 6% | 6%
CCCCC/C=C\C/C=C\C/C=C\C/C=C\CCCC(=O)NCCc1ccc(O)c(O)c1 | · | · | -6% | ·
CCCC(=O)OC(C(Cl)(Cl)Cl)P(=O)(OC)OC (configuration not stated) | · | ? | 0% | ?
Clc1nc(Cl)nc(Cl)n1 | · | · | 0% | ·
NCC(CP(=O)(O)O)c1ccc(Cl)cc1 (configuration not stated) | · | -9% | 10%[56.1 µM] | -4%
COc1ccc(C#Cc2ccc3c(c2)O[C@H](CN(C)S(=O)(=O)c2ccccc2F)[C@H](C)CN([C@H](C)CO)S3(=O)=O)cc1 | 4% | 21µM* | · | ?
CN1C(=O)c2ccccc2Sc2ccc(NC(=O)c3ccc(C(F)(F)F)cc3)cc21 | 6% | 2.9µM* | 0% | 4.6µM*
COc1ccc(NP(=O)(Oc2ccc(Cl)cc2)Oc2ccc(Cl)cc2)cc1OC | 2% | 26µM* | 11% | 18µM*
COc1ccc(-n2ncc(C(=O)N3CCN(c4cc(C)ccc4C)CC3)c2C2CCN(C(=O)OC(C)(C)C)CC2)cc1 | -1% | 15µM* | 4% | 21µM*
Cc1cc(-c2nc3ncccc3o2)ccc1NC(=O)c1ccccc1Br | -16% | ? | 4% | -16%
CN1CCN(Cc2nc3ccccc3c(=O)[nH]2)CC1 | 0% | -7% | 2% | -28%
COc1ccc(-c2nc3ccccc3c(=O)n2-c2ccc(OC)cc2)cc1 | 0% | ? | 4% | ?
CCOC(=O)Nc1ccc2c(c1)N(C(=O)CN(C)C)c1ccccc1CC2 | 1% | ? | · | ?
O=C(NCc1cccnc1)C1CCN(S(=O)(=O)c2cc([N+](=O)[O-])ccc2Cl)CC1 | 14% | 18µM* | 0% | ?
O=C(N/N=C\c1ccc(COc2ccc([N+](=O)[O-])cc2)o1)c1cccc(Cl)c1 | -3% | ? | 4% | -14%
CC(C)Oc1cc(-n2nc(C(C)(C)C)oc2=O)c(Cl)cc1Cl | · | · | 28% | ·
CC1OC(OC2C(O)CC(OC3C(O)CC(OC4CCC5(C)C(CCC6C5CCC5(C)C(C7=CC(=O)OC7)CCC65O)C4)OC3C)OC2C)CC(O)C1O (configuration not stated) | · | · | 2% | ·
CCn1cc2nc(SCc3cccc(C(F)(F)F)c3)n(Cc3ccc(OC)cc3)c(=O)c2n1 | -7% | 15µM* | 3% | 21µM*
CC(c1ccccc1)n1cncc1C(=O)O (configuration not stated) | 0% | 0% | 22µM* | -5%
CCCCN1CCC(O)(c2ccccc2)C(C(=O)c2ccccc2)C1 (configuration not stated) | -3% | 2.9µM* | 2% | 2.9µM*
SMILES | ClpP mod | DT40 TDP1 no CPT | TDP1 block | TDP1 cell CPT
CCOP(=O)(OCC)C(NC(=O)c1ccccc1C)C(Cl)(Cl)Cl (configuration not stated) | 0% | 0% | 5% | -17%
O=C(Oc1ccccc1)N1CCC2(CCN(Cc3ccncc3)CC2)CC1 | · | ? | · | 0%
Cc1ccc(-c2cc(-c3ccccc3)cc(-c3ccccc3)[n+]2-c2ccc(C(=O)O)cc2)cc1 | 4% | 3% | -5% | -3%
Cc1ccc2c(c1)[C@H]1[C@H](CO2)[C@H](c2ccccc2)[C@]2(C)C(=O)N(CC3CCCO3)CC(=O)N12 (some centres not stated) | -1% | ? | 1% | 3%
COC(=O)C1C(c2ccccc2)C2C(=O)c3c(OC)cc(OC)cc3O[C@@]12c1ccc(OC)cc1 (some centres not stated) | · | · | 10%[21 µM] | ·
Cc1ccc(C)c(N2CCN(c3nc4ccc(Cl)cc4n4cnnc34)CC2)c1 | -30% | 16µM* | -3% | 18µM*
C=Cc1cc(OC)c2c(c1)c(=O)oc1c2cc(OC)c2c(O)ccc(C3OC(C)C(O)C(C)(O)C3O)c21 (configuration not stated) | -4% | 0.21µM* | · | 0.16µM*
COC[C@H]1OC(=O)c2coc3c2[C@@]1(C)C1=C(C3=O)[C@@H]2CCC(=O)[C@@]2(C)C[C@H]1OC(C)=O | -2% | 1.8µM* | 4% | 0.92µM*
Cc1cc(S(=O)(=O)NCC(C)C)ccc1OCC(=O)N1CCN(Cc2ccccc2)CC1 | 16µM* | -65% | 7% | ?
CCCCOP(=O)(OCCCC)C(Nc1ccc(C(=O)OCC)cc1)c1ccncc1 (configuration not stated) | · | 12µM* | · | ?
O=c1c2ccccc2nc(Cc2ccccc2)n1-c1cccc(O)c1 | 1% | 21µM* | 0% | 15µM*
O=c1c2ccccc2nc(/C=C/c2ccccc2)n1-c1ccccc1F | 1% | ? | 8% | ?
COc1cc(C2c3cc4c(cc3C(O)[C@H]3COC(=O)C23)OCO4)cc(OC)c1OC (some centres not stated) | · | 0.037µM* | 4% | 0.023µM*
CN1CCC(N(C)c2ccc(C(N)=O)cc2[N+](=O)[O-])CC1 | · | -22% | 2% | 8%
CC1=Nc2ccccc2/C1=C/c1c(O)[nH]c(=O)[nH]c1=O | 1% | 7% | · | -19%
COc1ccc(OC(=O)N(C)C[C@H]2OCc3cnnn3CCCC(=O)N([C@H](C)CO)C[C@H]2C)cc1 | 2% | -3% | · | 1%
COC(=O)C(O)(c1ccc(N(C)C(=O)c2ccc(Cl)c(Cl)c2)cc1)C(F)(F)F (configuration not stated) | 1% | ? | 0% | ?
CCOC(=O)c1cc2c(cn1)[nH]c1ccccc12 | 5% | 18µM*! | 5% | ?
Nc1ncnc2c1ncn2[C@@H]1O[C@@H]2COP(O)(=S)O[C@H]2[C@H]1O (some centres not stated) | -1% | -5% | · | 6%
Cc1ccc(-c2cc(-c3ccc(C)cc3)[n+](-c3ccc(C(=O)O)cc3)c(-c3ccc(C)cc3)c2)cc1 | 4% | -22% | 4% | -15%
Cc1ccc(C2CC(=O)C(C=NCCN3CCN(C(=O)Cc4ccccc4)CC3)=C(O)C2)cc1 (configuration not stated) | 32µM* | ? | 4% | -14%
CCCN1C[C@H](C)N([C@H](c2ccc(C(=O)N(CC)CC)cc2)c2cccc(OC)c2)C[C@H]1C | · | 2% | 1% | -25%
COc1ccc(S(=O)(=O)N2CCOCC2)cc1NC(=O)COC(=O)Cc1ccccc1 | -4% | 26% | 0% | -1%
CN(C)c1ccc(CCN2CCOCC2)cc1 | -11% | 10% | 4% | 2%
O=C(CCCc1ccc(N(CCCl)CCCl)cc1)NCc1ccccc1 | -1% | 0.73µM* | · | 0.73µM*
[Cl][Pt+2][Cl].[NH-]C1CCCCC1[NH-] (configuration not stated) | -1% | 5.8µM* | · | 2.3µM*
